Reference: PubChem BioAssay AID485317 (Broad Institute, 2010)
The whole screen tested about 290,000 compounds, of which about 11,000 (3.8%) were called active. Shown is part of a subset that was picked to be rich in actives. Unmarked numbers belong to inactive results.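 The calls were made as follows: active = mean replicate inhibition above about 79%, with every replicate also reaching it (limit read from the data); inconclusive = only one of the two criteria met; inactive = mean below limit and not every replicate reaching it.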

Biological target: FAD-linked sulfhydryl oxidase ALR (Homo sapiens) (UniProt P55789)
Assay: inhibitors of human ALR sulfhydryl oxidase, primary screen, biochemical, H2O2 detection, HRP-luminol luminescence, single point (AID 485317)
Settings: purified ALR, DTT oxidation, hits give high values, concentration not given here

Chain of FAD-linked sulfhydryl oxidase ALR (Homo sapiens) (P55789 whole entry, looked up): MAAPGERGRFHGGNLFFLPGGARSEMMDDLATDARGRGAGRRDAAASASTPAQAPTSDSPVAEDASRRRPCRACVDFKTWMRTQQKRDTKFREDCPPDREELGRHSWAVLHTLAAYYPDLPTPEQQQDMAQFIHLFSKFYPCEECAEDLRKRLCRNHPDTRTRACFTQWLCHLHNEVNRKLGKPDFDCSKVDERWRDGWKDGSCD

Question: `C/C(CCc1c[nH]c2ccccc12)=N\O` was tested. Which inhibition did it give?
Answer: 98.1% (active)

Question: With `CNCC(O)c1cc(F)c(OCc2ccccc2)c(OCc2ccccc2)c1F` (stereo not given) as the compound, how does the inhibition read?
Answer: -16.5%

Question: With `CC(=O)c1ccc(OC(NC(=O)Cc2ccccc2)C(Cl)(Cl)Cl)cc1` (stereo not given) as the compound, how does the inhibition read?
Answer: 5.09%

Question: Which inhibition does the source give for `Cc1ccnc(-n2c(C)cc(/C=C3\C(=O)NC(=S)N(C)C3=O)c2C)c1` here?
Answer: 97.1% (active)

Question: With `COc1ccc(N2C(=O)/C(=C/c3ccco3)C(=O)NC2=S)cc1` as the compound, how does the inhibition read?
Answer: 97.9% (active)

Question: For `CCN1CCN(c2nc3c(c(=O)[nH]2)CCC3)CC1`, which inhibition is on record?
Answer: 2.56%

Question: With `COc1ccc(CNCCc2c[nH]c3ccccc23)cc1OC` as the compound, how does the inhibition read?
Answer: 4.28%

Question: Which inhibition does the source give for `O=C1NC(=O)N(Cc2ccco2)C(=O)/C1=C\c1ccc(-c2ccc(F)cc2)o1` here?
Answer: 13.9%

Question: How did the inhibition turn out when `COC(=O)C1=C(c2ccc3ccccc3c2)C[C@@H]2CC[C@H]1N2C(=O)NCCO` was run?
Answer: -28.8%

Question: For `O=c1c2ccccc2nc(/C=C/c2ccco2)n1-c1ccccc1O`, which inhibition is on record?
Answer: 47.2%

Question: With `COC(=O)C1=C(c2cc3ccccc3o2)C[C@@H]2CC[C@H]1N2C(=O)NC1CCCCC1` as the compound, how does the inhibition read?
Answer: 0.528%

Question: With `O=C(CCC(=O)N1C[C@H]2C[C@@H](C1)c1cccc(=O)n1C2)NCc1ccccc1C(F)(F)F` as the compound, how does the inhibition read?
Answer: -3.58%

Question: With `COC(=O)C1=C(c2ccc(F)cc2OCc2ccccc2)C[C@@H]2CC[C@H]1N2C(=O)NCc1ccc(OC)c(OC)c1` as the compound, how does the inhibition read?
Answer: -0.52%

Question: For `NCCc1c[nH]c2ccc(O)cc12`, which inhibition is on record?
Answer: 95.8% (active)

Question: With `COc1ccc(-c2nc(CS(=O)CC(=O)N3CCC4(CC3)OCCO4)c(C)o2)cc1` (stereo not given) as the compound, how does the inhibition read?
Answer: 98.9% (active)

Question: How did the inhibition turn out when `C[C@]12CCC3C(CC[C@H]4C[C@@H](O)CC[C@]34C)C1CC[C@@H]2O` (stereo not given in full) was run?
Answer: -1.96%

Question: For `Cc1ccccc1NC(=O)COC(=O)c1cc(C)n(C2CC2)c1C`, which inhibition is on record?
Answer: 5.99%

Question: `O=C(O)CCn1cc(C=C2C(=O)NC(=S)NC2=O)c(-c2cccc(Br)c2)n1` was tested. Which inhibition did it give?
Answer: 99.4% (active)

Question: For `COC(=O)C1=C(c2ccc(F)cc2F)C[C@@H]2CC[C@H]1N2C(=O)NC1CC1`, which inhibition is on record?
Answer: -1.47%

Question: `CN(C)c1nc(N(C)C)nc(N(C#N)CCCl)n1` was tested. Which inhibition did it give?
Answer: 96.2% (active)

Question: Which inhibition does the source give for `Cc1cc(/C=C2/C(=O)NC(=O)N(Cc3ccco3)C2=O)c(C)n1-c1ccc(C(=O)O)cc1` here?
Answer: 97.6% (active)

Question: For `COc1ccc(NC(=O)N2CCC3(CC2)OCCO3)c(OC)c1`, which inhibition is on record?
Answer: -26.4%

Question: For `COC(=O)C1=C(c2cccc(OCc3ccccc3)c2)C[C@@H]2CC[C@H]1N2C(=O)NNCc1ccccc1`, which inhibition is on record?
Answer: -3.1%

Question: `CN1CCc2cc3c(cc2[C@H]1[C@@H]1OC(=O)c2c1ccc1c2OCO1)OCO3` was tested. Which inhibition did it give?
Answer: -8.76%

Question: How did the inhibition turn out when `COc1cccc(N2C(=O)NC(=O)/C(=C\c3cn(C)c4ccccc34)C2=O)c1` was run?
Answer: -2.44%

Question: For `COC(=O)C1=C(c2ccc(Cl)c(C(F)(F)F)c2)C[C@@H]2CC[C@H]1N2C(=O)NC1CC1`, which inhibition is on record?
Answer: -18.1%

Question: `Fc1ccc(N2CCN(Cc3ccc4c(c3)OCO4)CC2)cc1` was tested. Which inhibition did it give?
Answer: 76.3% (active)

Question: How did the inhibition turn out when `COC(=O)C1=C(c2cc3ccccc3s2)C[C@@H]2CC[C@H]1N2C(=O)NC(C)C` was run?
Answer: 16.9%

Question: How did the inhibition turn out when `C[C@]12CC[C@H](O)CC1=C([N+](=O)[O-])CC1C2CC[C@@]2(C)C1CC[C@@H]2O` (stereo not given in full) was run?
Answer: 1.78%

Question: How did the inhibition turn out when `COC(=O)C1=C(c2cc3ccccc3s2)C[C@@H]2CC[C@H]1N2C(=O)NCc1cccc2ccccc12` was run?
Answer: -1.91%

Question: How did the inhibition turn out when `Cc1c(C(=O)O)cccc1-n1c(C)cc(/C=C2\C(=O)NC(=O)N(c3ccc4c(c3)OCO4)C2=O)c1C` was run?
Answer: 12.1%

Question: With `Cc1ccc(-n2c(C)cc(/C=C3\C(=O)NC(=O)N(C)C3=O)c2C)cc1C` as the compound, how does the inhibition read?
Answer: -26%

Question: Which inhibition does the source give for `COc1ccc(CN2C(=O)NC(=O)/C(=C\c3ccc(OC)c(OC)c3OC)C2=O)cc1` here?
Answer: 20%

Question: `Oc1cc2c(cc1CN1CCN(c3ccccc3)CC1)OCO2` was tested. Which inhibition did it give?
Answer: 60.4%

Question: How did the inhibition turn out when `O=C(Cc1ccccc1[N+](=O)[O-])N1CCN(Cc2ccc3c(c2)OCO3)CC1` was run?
Answer: -25.4%

Question: How did the inhibition turn out when `CN1CCN(/N=C/c2c[nH]c3ccccc23)CC1` was run?
Answer: 79.3% (active)

Question: `COC(=O)C1=C(c2ccccc2)C[C@@H]2CC[C@H]1N2C(=O)N1CCCCC1` was tested. Which inhibition did it give?
Answer: -3.97%

Question: For `COC(=O)C1=C(c2ccccc2OCc2ccccc2)C[C@@H]2CC[C@H]1N2C(=O)NCc1ccc(OC)cc1`, which inhibition is on record?
Answer: -2.59%

Question: How did the inhibition turn out when `C[C@]12CCC3C(CC[C@H]4C[C@@H](O)CC[C@]34C)C1C[C@@H](O)[C@H]2O` (stereo not given in full) was run?
Answer: 2.15%

Question: Which inhibition does the source give for `COC(=O)C1=C(c2ccc(C(C)=O)cc2)C[C@@H]2CC[C@H]1N2C(=O)NCCNC(C)=O` here?
Answer: 4.07%

Question: With `COC(=O)C1=C(c2c(C)noc2C)C[C@@H]2CC[C@H]1N2C(=O)NCc1ccc2c(c1)OCO2` as the compound, how does the inhibition read?
Answer: -6.31%

Question: With `COc1ccc2c(c1)[C@]13CCCCC1C(C2)N(C)CC3` (stereo not given in full) as the compound, how does the inhibition read?
Answer: -0.421%

Question: With `COC(=O)C1=C(c2ccc(F)cc2OCc2ccccc2)C[C@@H]2CC[C@H]1N2C(=O)NCc1ccc(Cl)cc1` as the compound, how does the inhibition read?
Answer: 0.0344%

Question: Which inhibition does the source give for `c1ccc(CCN2CCC3(CC2)OCCO3)cc1` here?
Answer: 0.745%

Question: `Cc1cccc2c(CCN)c[nH]c12` was tested. Which inhibition did it give?
Answer: -8.02%

Question: For `Cc1cc(C=C2C(=O)NC(=O)NC2=O)c(C)n1-c1ccncc1`, which inhibition is on record?
Answer: 20.8%

Question: How did the inhibition turn out when `C/C(=N/O)c1ccc2ccc3ccccc3c2c1` was run?
Answer: 99.1% (active)

Question: How did the inhibition turn out when `COC(=O)C1=C(c2ccc(-c3ccccc3)c(F)c2)C[C@@H]2CC[C@H]1N2C(=O)NCc1ccc(F)cc1` was run?
Answer: -0.106%

Question: `CCC(=O)c1ccc(OCC(=O)N2CCN(CC(=O)Nc3ccc(C)cc3)CC2)cc1` was tested. Which inhibition did it give?
Answer: -2.33%

Question: `C=CC12CN(C)[C@@H]3C4CO[C@H](C[C@H]41)[C@]1(C(=O)Nc4ccccc41)[C@@H]32` (stereo not given in full) was tested. Which inhibition did it give?
Answer: -7.63%

Question: For `COC(=O)C1=C(c2ccc(F)cc2OCc2ccccc2)C[C@@H]2CC[C@H]1N2C(=O)NCc1ccc(C(C)(C)C)cc1`, which inhibition is on record?
Answer: -8.86%

Question: For `O=[N+]([O-])c1cnc2ccc3ccccc3c2c1`, which inhibition is on record?
Answer: -42.1%

Question: For `COC(=O)C1=C(c2cccc(OCc3ccccc3)c2)C[C@@H]2CC[C@H]1N2C(=O)NCc1ccc(Br)cc1`, which inhibition is on record?
Answer: -3.06%

Question: With `Cc1ccc(-c2cc(C(=O)N3CCC4(CC3)OCCO4)no2)cc1` as the compound, how does the inhibition read?
Answer: 7.33%

Question: `c1cncc(CNCCc2c[nH]c3ccccc23)c1` was tested. Which inhibition did it give?
Answer: 10%

Question: How did the inhibition turn out when `CC(=O)NC(=O)NC(C)Cc1ccccc1` (stereo not given) was run?
Answer: 99.2% (active)

Question: `COC(=O)C1=C(c2ccc(F)cc2OCc2ccccc2)C[C@@H]2CC[C@H]1N2C(=O)NCc1ccc2[nH]ccc2c1` was tested. Which inhibition did it give?
Answer: 5.75%

Question: With `O=c1[nH]c(O)c(C=Nc2cc(F)cc(F)c2)c(=O)[nH]1` as the compound, how does the inhibition read?
Answer: -1.04%

Question: For `CC(Cc1ccccc1)NCCC(c1ccccc1)c1ccccc1` (stereo not given), which inhibition is on record?
Answer: -11.9%

Question: `COC(=O)C1=C(c2ccc(Cl)c(C(F)(F)F)c2)C[C@@H]2CC[C@H]1N2C(=O)NC(C)C` was tested. Which inhibition did it give?
Answer: 0.07%
